This note sets out measurements from PubChem BioAssay (NCI).

About 83,000 compounds went through this panel and 20% of them were active in at least one assay; those are over-represented in the sample as a whole.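 Single-concentration screen, 48 h exposure, 96-well plates. Endpoint: percent growth. Below 10 = active.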 Unmarked numbers belong to inactive results. Calls of active or inactive are those of the source.

Test in all cases: NCI-60 one-dose screen, 48 h (100 = growth as untreated, 0 = no growth, -100 = all killed)
One test concerns SR leukemia. As to conditions: 10 µM unless noted.
A further test relates to RPMI-8226 leukemia. As to conditions: 10 µM.
Another test concerns OVCAR-8 ovarian. The conditions noted are these: 10 µM unless noted.
Another test deals with OVCAR-5 ovarian. As to conditions: 10 µM unless noted.
The next test concerns OVCAR-4 ovarian. As to conditions: 10 µM unless noted.
A further test relates to SK-OV-3 ovarian. The conditions noted are these: 10 µM.
The next test concerns IGROV1 ovarian. The conditions noted are these: 10 µM unless noted.
In the next test the test system is OVCAR-3 ovarian. The conditions noted are these: 10 µM unless noted.
In the next test the test system is HS 578T breast. The conditions noted are these: 10 µM unless noted.
For a further test, the system named is NCI/ADR-RES ovarian. As to conditions: 10 µM unless noted.
The next test deals with T-47D breast. The conditions noted are these: 10 µM.
For a further test, the system named is BT-549 breast. As to conditions: 10 µM unless noted.
The next test concerns MDA-MB-435 melanoma. As to conditions: 10 µM unless noted.
For a further test, the system named is SW-620 colon. As to conditions: 10 µM unless noted.
Another test deals with MCF7 breast. As to conditions: 10 µM unless noted.
Another test deals with HCT-116 colon. As to conditions: 10 µM unless noted.
For a further test, the system named is HCC-2998 colon. The conditions noted are these: 10 µM unless noted.
The subject of the next test is KM12 colon. As to conditions: 10 µM unless noted.

With `COc1nc2c(cc1S(=O)(=O)c1ccccc1)CCc1c-2cnn1-c1ccccc1`, the growth with SR leukemia is 45.4%; in the test with RPMI-8226 leukemia, 62.6%; in the test with OVCAR-8 ovarian, 76.4%; in the test on OVCAR-5 ovarian, 81.1%; with OVCAR-4 ovarian it was 76.7%; in the test on SK-OV-3 ovarian, 87.2%. Further, the growth was 79.6% in the test on IGROV1 ovarian; 88.9% with OVCAR-3 ovarian; 85.2% with HS 578T breast; 80.8% in the test on NCI/ADR-RES ovarian; 40.4% in the test with T-47D breast; 78.7% in the test with BT-549 breast. Also, the growth in the test with MDA-MB-435 melanoma was 69.3%; with SW-620 colon it was 89.9%; in the test on MCF7 breast, 75.5%; in the test with HCT-116 colon it was 72.4%; with HCC-2998 colon, 98.1%; in the test with KM12 colon it was 100%.
For the compound `Cc1nc(-c2ccccc2)cc2c(O)c(C(=O)N/N=C/Cc3ccccc3)[nH]c(=O)c12`, the growth with SR leukemia is 46.1%; in the test on RPMI-8226 leukemia it was 103%; in the test on OVCAR-8 ovarian, 103%; in the test with OVCAR-5 ovarian, 101%; in the test on OVCAR-4 ovarian it was 110%; in the test on SK-OV-3 ovarian it was 108%. For the same compound, the growth in the test on IGROV1 ovarian was 113%; in the test on OVCAR-3 ovarian, 116%; in the test with HS 578T breast it was 112%; with NCI/ADR-RES ovarian, 109%; in the test on T-47D breast it was 104%; in the test with BT-549 breast it was 105%. The growth in the test on MDA-MB-435 melanoma is 118%; with SW-620 colon, 107%; with MCF7 breast, 98.5%; with HCT-116 colon, 101%; in the test on HCC-2998 colon it was 95.4%; in the test with KM12 colon, 115%.
Turning to `COc1ccccc1/C=C/C(=O)/C=C/c1ccccc1O`, the growth is -61.2% (active) in the test with SR leukemia; -53.7% (active) in the test with RPMI-8226 leukemia; 2.91% (active) in the test on OVCAR-8 ovarian; -35% (active) in the test on OVCAR-5 ovarian; 12.6% in the test on OVCAR-4 ovarian; 88.9% in the test on SK-OV-3 ovarian. Besides, the growth was 5.17% (active) with IGROV1 ovarian; -40.9% (active) with OVCAR-3 ovarian; -40.9% (active) with HS 578T breast; -19.4% (active) with NCI/ADR-RES ovarian; -37.2% (active) in the test on T-47D breast; -34.1% (active) with BT-549 breast. Also, the growth in the test on MDA-MB-435 melanoma is -36.3% (active); in the test with SW-620 colon it was -80.3% (active); in the test with MCF7 breast it was -18.6% (active); with HCT-116 colon, -93.2% (active); in the test with HCC-2998 colon, 4.04% (active); with KM12 colon, -93.9% (active).
For `COc1cc(C2CC(=O)Nc3c2ccc2ccccc32)cc(Br)c1OC` (stereo unspecified), the growth in the test on SR leukemia is -6.32% (active); with RPMI-8226 leukemia it was -13.1% (active); with OVCAR-8 ovarian, 27.7%; in the test with OVCAR-5 ovarian it was 45.1%; with OVCAR-4 ovarian, 41%; with SK-OV-3 ovarian, 2.95% (active). Further, the growth in the test on IGROV1 ovarian was 32.4%; in the test with OVCAR-3 ovarian, -26.3% (active); in the test with HS 578T breast, 14%; in the test with NCI/ADR-RES ovarian, -10.7% (active); in the test with T-47D breast it was 51.2%; in the test on BT-549 breast, 10.9%. Also, the growth with MDA-MB-435 melanoma is -55.5% (active); in the test on SW-620 colon, 20%; in the test on MCF7 breast, 9.65% (active); in the test on HCT-116 colon, 11.2%; in the test on KM12 colon, 16.2%.
Regarding `CCCC1=NNC(=O)C1`, the growth in the test on SR leukemia is 103%; with RPMI-8226 leukemia it was 100%; in the test with OVCAR-8 ovarian, 102%; with OVCAR-5 ovarian, 103%; in the test with OVCAR-4 ovarian, 106%; with SK-OV-3 ovarian, 104%. Besides, the growth in the test with IGROV1 ovarian was 103%; in the test on OVCAR-3 ovarian, 120%; in the test on HS 578T breast, 110%; in the test on NCI/ADR-RES ovarian, 115%; in the test on T-47D breast, 101%; with BT-549 breast it was 99.2%. Further, the growth in the test with MDA-MB-435 melanoma is 98.5%; in the test with SW-620 colon it was 99.8%; with MCF7 breast, 96.3%; with HCT-116 colon it was 98.5%; with HCC-2998 colon it was 119%; in the test with KM12 colon, 117%.
Regarding `COc1nc2c(cc1S(=O)(=O)c1ccccc1)CCc1c-2cnn1-c1cccc(Cl)c1`, the growth with SR leukemia is 47.4%; in the test with RPMI-8226 leukemia it was 56.6%; in the test with OVCAR-8 ovarian it was 81.8%; in the test on OVCAR-5 ovarian, 80.1%; with OVCAR-4 ovarian, 87%; in the test on SK-OV-3 ovarian, 83.2%. In addition, the growth in the test on IGROV1 ovarian was 94.9%; in the test on OVCAR-3 ovarian, 93.7%; in the test with HS 578T breast, 102%; in the test on NCI/ADR-RES ovarian, 89.7%; in the test with T-47D breast it was 59.6%; in the test with BT-549 breast it was 80.8%. Besides, the growth was 63% with MDA-MB-435 melanoma; 93.7% with SW-620 colon; 87.5% in the test with MCF7 breast; 62.9% with HCT-116 colon; 101% in the test with HCC-2998 colon; 85.4% with KM12 colon.
As for `Nc1c(Br)cc(Br)cc1-c1n[nH]c(=O)[nH]c1=O`, the growth in the test on SR leukemia was 7.84% (active); in the test on RPMI-8226 leukemia it was 99.6%; with OVCAR-8 ovarian, 105%; in the test with OVCAR-5 ovarian, 97.2%; in the test on OVCAR-4 ovarian it was 98.5%; in the test with SK-OV-3 ovarian, 93.4%. Also, the growth with IGROV1 ovarian is 105%; in the test on OVCAR-3 ovarian, 113%; in the test with HS 578T breast, 78.3%; in the test with NCI/ADR-RES ovarian it was 103%; with T-47D breast it was 103%; with BT-549 breast, 101%. In addition, the growth is 99.2% with MDA-MB-435 melanoma; 96.9% in the test with SW-620 colon; 99.8% in the test on MCF7 breast; 107% in the test with HCT-116 colon; 111% in the test on HCC-2998 colon; 99.8% in the test with KM12 colon.
`Cc1ccc(C2SCC(=O)N2NC(=O)c2[nH]c3ccc(F)cc3c2-c2ccccc2)cc1` (stereo unspecified): the growth was 76.1% with SR leukemia; 86.7% in the test on RPMI-8226 leukemia; 92.1% with OVCAR-8 ovarian; 99.9% with OVCAR-5 ovarian; 79.7% in the test on OVCAR-4 ovarian; 107% with SK-OV-3 ovarian. Moreover, the growth in the test with IGROV1 ovarian was 88.4%; in the test on OVCAR-3 ovarian, 92%; with HS 578T breast, 95.3%; in the test on NCI/ADR-RES ovarian it was 92%; with T-47D breast it was 91.3%; in the test with BT-549 breast, 93.2%. Moreover, the growth in the test with MDA-MB-435 melanoma was 96.3%; in the test with SW-620 colon, 102%; in the test with MCF7 breast, 93.1%; in the test with HCT-116 colon, 80.1%; in the test with HCC-2998 colon, 70.2%; in the test on KM12 colon, 96.1%.
Take `O=C1C(Br)=C(c2ccccc2)C(=O)C(Br)=C1c1ccccc1`: the growth was 71.1% in the test on SR leukemia; 99.2% in the test on RPMI-8226 leukemia; 91.9% with OVCAR-8 ovarian; 96.7% with OVCAR-5 ovarian; 90% with OVCAR-4 ovarian; 95.4% with SK-OV-3 ovarian. The growth with IGROV1 ovarian is 105%; in the test with OVCAR-3 ovarian, 110%; in the test on HS 578T breast it was 97.2%; in the test with NCI/ADR-RES ovarian, 103%; with T-47D breast, 73.4%; with BT-549 breast it was 97.7%. Also, the growth in the test with MDA-MB-435 melanoma is 91.4%; in the test with SW-620 colon, 94.2%; with MCF7 breast, 92.6%; in the test on HCT-116 colon it was 90.3%; in the test with HCC-2998 colon, 98.2%; in the test with KM12 colon it was 102%.
